High-throughput results deposited in PubChem BioAssay by several laboratories.
CYP2C19 activ: activators of human cytochrome P450 2C19; recombinant CYP2C19, luciferin-H EGE luminescence; hits give high values; 0 = fully inhibited enzyme, 1 = untreated enzyme; activation factor at 5 µM; 96,000 tested, under 10 active; P33261;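 active = activation factor of at least 2 at 5 µM in the primary screen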;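 also: 0 = wells with 2.5 mM tranylcypromine and 1 = vehicle-only wells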
CYP2C9 activ: CYP2C9 (human) activation | P11712 | recombinant CYP2C9, luciferin-H conversion, luminescence; hits give high values; factor 1 = untreated enzyme, 0 = blocked | activation factor at 5 µM | 1.4% of 96,000 active | AID 1024;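 active = activation factor of 2 or more for CYP2C9 at a 5 µM dose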;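 also: 0 = sulfaphenazole-blocked wells and 1 = vehicle-only wells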
Target sequence (P11712 whole entry, looked up): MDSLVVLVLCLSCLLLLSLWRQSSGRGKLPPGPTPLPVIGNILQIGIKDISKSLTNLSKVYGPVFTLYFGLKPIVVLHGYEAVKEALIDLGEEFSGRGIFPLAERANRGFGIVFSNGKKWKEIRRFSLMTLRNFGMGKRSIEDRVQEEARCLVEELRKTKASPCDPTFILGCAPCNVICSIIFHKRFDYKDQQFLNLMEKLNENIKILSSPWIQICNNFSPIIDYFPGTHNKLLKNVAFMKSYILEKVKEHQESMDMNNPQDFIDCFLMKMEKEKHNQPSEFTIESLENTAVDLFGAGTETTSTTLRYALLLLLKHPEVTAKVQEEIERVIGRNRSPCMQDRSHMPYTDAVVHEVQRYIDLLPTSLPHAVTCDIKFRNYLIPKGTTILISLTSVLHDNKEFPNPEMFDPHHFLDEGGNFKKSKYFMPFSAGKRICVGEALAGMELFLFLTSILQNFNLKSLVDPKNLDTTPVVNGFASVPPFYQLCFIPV
CYP2C9 inh: blocks human cytochrome P450 2C9; P11712; CYP2C9 Supersomes, luciferin-H conversion, luminescence; inhibition, % at 5 µM; 20% of 96,000 active; AID 777;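 active = blocking of liver enzyme CYP2C9 beyond about 50% at 5 µM, limit read from the data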
sEH activator: increases human soluble epoxide hydrolase activity. P34913. purified human sEH enzymatic activity, activator screen. activation, % at 2 µM. 0.04% of 91,000 active. AID 717; in the data active = activation above about 37%
sEH inhibitor: inhibitors of human soluble epoxide hydrolase; recombinant human sEH enzymatic activity assay; inhibition, % at 2 µM; AID 707; 0.34% of 91,000 active; P34913; in the data active = inhibition above about 80%
CYP2C19 inhib: inhibitors of human CYP2C19. P33261. CYP2C19 Supersomes, luciferin-H EGE luminescence, 30 min. inhibition, % at 5 µM. 21% of 96,000 active. AID 778;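 active = CYP2C19 inhibition above a set limit at 5 µM in the primary screen, cut at about 50% in these data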;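 also: plate controls were negative control wells for no effect and 2.5 mM tranylcypromine positive control for full effect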
Starred values were filed as active, the others as inactive; x = no result shown. Shown are actives, neighbours in structure and some others; about 27% of the full set was active somewhere.

SMILES	CYP2C19 activ	CYP2C9 activ	CYP2C9 inh	sEH activator	sEH inhibitor	CYP2C19 inhib
COc1ccc(S(=O)(=O)NCCSc2ccc(Cl)cc2)cc1OC	x	x	x	11	-6	x
O=C1CC(c2ccco2)CC2=C1C(c1ccccc1)n1nc(C(F)(F)F)nc1N2 (centres undefined)	0.7	0.4	62*	2	3	30
COc1ccc(OC)c2sc(NC(=O)C3CC3)nc12	0.7	0.4	57*	-5	4	31
COc1ccc(OCCSc2ncn[nH]2)cc1	0.6	0.9	9	5	-3	44
Cc1ccc2[nH]c(=O)c(CNC(C)C)cc2c1	1.1	1	-4	-2	3	-10
FC(F)(F)c1cccc(-c2ccc(-c3csnn3)o2)c1	0.4	0.8	23	x	x	56*
CCn1ncc(C2=NOC(C(=O)Nc3cnn(C45CC6CC(CC(C6)C4)C5)c3)C2)c1C (centres undefined)	0.9	0.9	11	x	x	10
CCn1c(SCC(=O)Nc2ccccc2N2CCOCC2)nnc1-c1ccccc1O	0.8	0.5	49	-6	10	17
O=C(O)/C=C\C(=O)NCc1ccccc1	1.1	1.2	-19	3	-1	-13
COc1ccc(CCN2C(=O)C3CC(C)=C(C)CC3C2=O)cc1OC (centres undefined)	0.6	1	4	9	-9	44
CCSc1nnc(NC(=O)CSc2nccn2-c2cccc(C)c2C)s1	0.7	0.3	70*	10	-9	35
O=C(Nc1cccc(O)c1)c1ccccc1	1.1	1.1	-9	13	-9	-11
Cc1onc(-c2c(Cl)cccc2Cl)c1C(=O)NCCc1ccc(S(N)(=O)=O)cc1	0.7	0.3	73*	14	-15	33
CCOC(=O)c1[nH]c(C)c(/C(O)=C2\C(=O)C(=O)N(CCN3CCOCC3)C2c2cccs2)c1C (centres undefined)	0.7	1	-2	17	-17	29
Clc1ccc(OCc2nnc(SCc3nnc(-c4ccccc4)o3)o2)c(Cl)c1	0.1	0.7	32	-14	13	92*
COc1ccc(C(=O)c2ccc(Cl)cc2Cl)cc1	1	1.1	-7	-9	9	-5
CC1(C)C(=O)Nc2ccccc2N1C(=O)COC(=O)c1ccc(Cl)c(S(=O)(=O)NCc2ccccc2)c1	0.8	0.1	93*	-3	4	17
O=C(Cn1ccsc1=NC(=O)C(F)(F)F)c1ccccc1	0.4	0.6	35	-1	3	57*
NC(=O)NC(c1ccccc1)c1ccccc1F (centres undefined)	0.3	0.9	6	-3	2	72*
CC(C)c1ccc(NC(=O)C(c2ccccc2)N2CCOCC2)cc1 (centres undefined)	0.4	0.3	68*	9	-5	55*
COc1ccc(COC(=O)NNC(=O)c2ccc(OC)cc2)cc1	x	x	x	3	0	x
CCn1ccnc1C(O)c1ccc(N(C)C)cc1 (centres undefined)	0.4	1	0	6	-6	62*
Cc1cc(NC(=O)c2ccc(N(C)S(=O)(=O)c3ccccc3)cc2)no1	0.7	0.6	37	0	5	27
c1ccc2oc(-c3ccc(Nc4nc(N5CCCCC5)nc(N5CCOCC5)n4)cc3)nc2c1	1	0.8	18	-14	13	4
CNc1nc(C)c(C(=O)c2ccc(Cl)cc2)s1	0.3	0.4	61*	19	-17	66*
SMILES	CYP2C19 activ	CYP2C9 activ	CYP2C9 inh	sEH activator	sEH inhibitor	CYP2C19 inhib
Cc1cc(Cl)c(S(=O)(=O)N2CC(C)OC(C)C2)cc1OCC(N)=O (centres undefined)	1.1	1.6	-56	8	-9	-7
CC1CCc2nc(NC(=O)C3COc4ccccc4O3)sc2C1 (centres undefined)	1	0.8	16	-5	7	-1
O=C(NCc1ccco1)C1CCN(C(=O)c2cc3sccc3n2Cc2ccc(Cl)cc2)CC1	0.4	0.2	77*	3	-2	65*
CC1CCCC(NC(=O)COC(=O)c2ccc(S(=O)(=O)N3CCOCC3)cc2)C1C (centres undefined)	0.9	0.8	23	-80	80	9
CC(C)c1ccc(S(=O)(=O)N2CCN(C(=O)c3cccc(F)c3)CC2)cc1	0.3	0.3	67*	-5	6	67*
CCC(Sc1nc(-c2ccccc2)cc(=O)[nH]1)C(=O)O (centres undefined)	1	1.2	-17	8	-10	2
Cc1ccc(C2CN(c3ccccc3)CC2C(=O)c2ccc(F)cc2)cc1 (centres undefined)	0.8	0.6	37	-8	6	21
Cc1ccc(S(=O)(=O)Nc2cccc(NC(=O)CN3CCCCC3)c2)cc1	0.1	0.1	92*	6	-5	92*
CCOc1cc(C(c2c(C)[nH][nH]c2=O)c2c(C)[nH][nH]c2=O)ccc1OC(=O)c1cccc([N+](=O)[O-])c1	0.6	0.5	54*	-2	4	41
CC(C)(C)C(=O)/C=C(\N)c1ccncc1	0.7	0.8	19	0	2	35
CCOC(=O)N1CCC(N(C(=O)Nc2cccc(OC)c2)C(C)CC)CC1 (centres undefined)	0.4	0.9	14	3	-4	56*
COc1cccc2cc(C(=O)N(C)C3CCN(C)CC3)c(=O)oc12	1	1.2	-23	4	-2	5
COCc1cc(C)nc(N)c1C#N	1.3	1.1	-9	x	x	-25
CC1Cc2ccccc2N1C(=O)C1CCCN(S(=O)(=O)c2cccc3cccnc23)C1 (centres undefined)	0.2	0.7	27	x	x	78*
Cn1c(OCc2ccc3c(c2)OCO3)nc2c1c(=O)n(Cc1cccc(Cl)c1)c(=O)n2C	x	x	x	1	-1	x
O=S(=O)(NCCc1csc(-c2cccnc2)n1)c1ccc2c(c1)OCCO2	0.5	0.7	30	6	-8	51*
CCCc1nnc(NC(=O)Cn2c(=O)sc3ccccc32)s1	0.4	0.3	75*	-15	15	64*
CC1(C)Cc2cccc(OCC(=O)Nc3ccccc3N3CCOCC3)c2O1	0.1	0.4	56*	1	-2	91*
CCN(CC)S(=O)(=O)c1cccc(-c2nnc(SCc3ncc(-c4ccccc4)o3)n2C)c1	0.6	0.5	51*	-2	1	38
CCOC(=O)CN1CC23C=CC(O2)C(C(=O)Nc2ccc(F)c(C)c2)C3C1=O (centres undefined)	0.6	1	0	5	-4	36
CN(Cc1ccccc1)c1oc(-c2ccco2)nc1C#N	0.4	0.4	62*	-6	7	59*
Cc1noc(C)c1C(=O)N1CCN(Cc2ccccc2)CC1	0.1	0.9	10	12	-14	91*
CCOC(=O)c1ccc(COc2nc3ccccc3nc2-c2ccccc2NC(C)=O)o1	0.7	0.7	29	5	-2	26
